From PubChem BioAssay (Tox21)
Inconclusive results are not listed. The source made the active and inactive calls. Calls follow the shape of the dose curve; as a rule, active = well fitted activation curve with a large enough effect in the signal ratio in the repeat runs (not every such curve was filed as active); inconclusive = weak or mixed curves; inactive = flat fitted curve, though single readings scatter; the % refers to the signal ratio.

Test: qHTS assay to identify small molecule agonists of H2AX (AID 1224845)
Settings: CHO-K1 phospho-H2AX Ser139 HTRF, 3 h; series mostly up to 154 µM; activation (H2AX phosphorylation): at the top concentration
From the text: National Center for Advancing Translational Sciences [NCATS]
NIH Chemical Genomics Center [NCGC]
U.S. Environmental Protection Agency [EPA]
National Institutes of Environmental Health Sciences [NIEHS]
National Toxicology Program [NTP]
U.S. Food and Drug Administration [FDA]
HTRF phospho-H2AX (Ser139) assay (Cisbio Bioassays, US) enables the quantitative detection of the histone variant H2AX when phosphorylated on serine 139. When double-stranded DNA breaks, either by ionizing radiation or endogenous physiological processes, H2AX becomes phosphorylated at Ser139. This phospho-Ser139 serves as a sensitive biomarker for the detection of such breaks, localizing the site of DNA repair. So, HTRF phospho-H2AX Ser139 is a pertinent assay to study genome stability, the cell cycle, DNA repair, and it serves as a biomarker for cancer, and to understand aging. Wild type CHO-K1 cells were used to identify the inducers of Phospho-H2AX Ser 139 from the Tox21 10K compound collections.
Tox21 Assay Protocol Summary:
The CHO-K1 cells suspended in culture medium containing 10% FBS were dispensed at 1000 cells/ 3 ul/well in 1536-well white wall/solid bottom plates (Greiner Bio-One North America, NC) using a Multidrop Combi (Thermo Fisher Scientific Inc., Waltham, MA). After the assay plates were incubated at 37C overnight, 23 nl of compounds at 15 concentrations (from 5-48 columns) or positive control (from 1 to 4 columns) were transferred to the assay plates using a Pintool station (Wako, San Diego, CA) into each well resulting in a final DMSO concentration of 0.76%. After 3hr incubation at 37C, 1 uL/well Supplemented Lysis buffer (diluted 100 fold blocking reagent in lysis buffer) (HTRF Phospho-H2A.X (S139) Assay kit from Cisbio US Inc., Bedford, MA) was added using a Flying Reagent Dispenser (FRD) (Aurora Discovery, CA). After 10sec spin at 1000 rpm in a plate centrifuge, the assay plates were incubated at room temperature for 30 min. Then followed by the addition of 1 uL/well detection buffer (containing a mixture of two antibodies, one labeled with cryptate, Anti pH2AX (S139)-K and another labeled with d2, Anti H2AX-d2) using FRD. After incubation at room temperature for 24 hr, the time resolved fluorescence at excitation 320 nm and emissions at 665 nm and 620 nm was measured using an Envision plate reader (PerkinElmer, Waltham, MA).
% is scaled to controls: 0 for no effect and ±100 for the full control effect.

SMILES | activation (H2AX phosphorylation)
NC(Cc1c[nH]c2ccccc12)C(=O)O (stereo not given) | -0.835% [at 70.9 µM] (inactive)
C[N+](C)(C)CC(O)CCl (stereo not given) | 3.74% (inactive)
CCCCCC(=O)OCC | 2.68% (inactive)
CC(=O)c1ccc(OCC(=O)N2CCCCC2)cc1 | -5.33% [at 70.9 µM] (inactive)
COCCOCCOCCOC | -1.79% (inactive)
CN=C(NC#N)NCCSCc1csc(N=C(N)N)n1 | -1.98% [at 70.9 µM] (inactive)
CCCCCCCCCCCCOC(C)=O | 0.567% (inactive)
COc1ccc(/C=N/NC(=O)c2ccncc2)cc1OC | -4.58% [at 70.9 µM] (inactive)
CCNC(=O)NCCCOc1cccc(CN2CCCCC2)c1 | -0.0342% [at 70.9 µM] (inactive)
CCC(C)(C)C1CCC(=O)CC1 | -1.25% (inactive)
CCN(Cc1cccc(S(=O)(=O)O)c1)c1ccccc1 | 1.42% (inactive)
C=CCOC(=O)c1ccc(C(=O)OCC=C)c(C(=O)OCC=C)c1 | 0.37% (inactive)
Cc1ccccc1C | 0.0706% (inactive)
Nc1nc(=O)n([C@@H]2O[C@H](CO)[C@@H](O)[C@@H]2F)cc1I | -0.179% [at 70.9 µM] (inactive)
C=C(C)C(=O)OC | 0.247% (inactive)
COc1cc([N+](=O)[O-])ccc1N | 0.199% (inactive)
NS(=O)(=O)c1cc2c(cc1Cl)NC(CC1CCCC1)NS2(=O)=O (stereo not given) | 1.12% [at 70.9 µM] (inactive)
C1CCN2C[C@@H]3C[C@@H](CN4CCCC[C@@H]34)[C@H]2C1 | -0.987% [at 70.9 µM] (inactive)
CCCCOC(=O)[C@@H](C)Oc1ccc(Oc2ccc(C(F)(F)F)cn2)cc1 | -3.16% (inactive)
CC(C)CCC(=O)CCC(C)C | -1.88% (inactive)

SMILES | activation (H2AX phosphorylation)
O=c1cc(O)c(Cl)c[nH]1 | 0.222% [at 70.9 µM] (inactive)
CC(=O)Nc1ccc(C)cc1 | -3.59% (inactive)
CCCCCCCCCOCC1CO1 (stereo not given) | 0.154% (inactive)
C1=C\CC/C=C\CC/1 | -1.66% (inactive)
NS(=O)(=O)c1ccccc1OC(F)(F)F | 0.961% (inactive)
CC(C)COC(=O)COc1ccc(Cl)cc1Cl | 0.779% (inactive)
O=C(c1ccc2c(c1)C(=O)OC2=O)c1ccc2c(c1)C(=O)OC2=O | -1.42% (inactive)
CC(C)(c1ccc(Oc2ccc3c(c2)C(=O)OC3=O)cc1)c1ccc(Oc2ccc3c(c2)C(=O)OC3=O)cc1 | 2.7% (inactive)
C=CCOCC(O)CCl (stereo not given) | 1.09% (inactive)
CC(C)CCCCCCOC(=O)C1CCCCC1C(=O)OCCCCCCC(C)C (stereo not given) | -0.704% (inactive)
O=C(O)C(=O)Nc1cccc(-c2nn[nH]n2)c1 | -3.15% [at 70.9 µM] (inactive)
C=CCOc1cc(Cl)ccc1C(=O)NCCN(CC)CC | -8.85% [at 70.9 µM] (inactive)
CCC(CO)CO | -0.785% (inactive)
Cn1c(=O)c2c(ncn2CC2OCCO2)n(C)c1=O | 0.554% [at 70.9 µM] (inactive)
C=CCOCC(CO)(COCC=C)COCC=C | -0.915% [at 70.9 µM] (inactive)
NS(=O)(=O)c1cc2c(cc1Cl)NC(C(Cl)Cl)NS2(=O)=O (stereo not given) | -0.696% [at 70.9 µM] (inactive)
CCCCCCCCOC(C)=O | -3.73% (inactive)
Nc1ccc(C(=O)OCC(O)CO)cc1 (stereo not given) | -2.86% [at 70.9 µM] (inactive)
CCOC(=O)CCCCCCCCC(=O)OCC | -1.46% (inactive)
CCN1CN(CC)CN(CC)C1 | -0.415% (inactive)
